Screening results as filed in PubChem BioAssay.
BRCA1 expr up = qHTS Assay to Identify Small Molecule Activators of BRCA1 Expression. MCF7-BRCA1-FFLuc reporter, luminescence, 48 h; response scale: scaled: vehicle 0%, 10 µM genistein 100%. Potency, µM (doses to about 46.1 µM), for inactives: at the highest dose activation, actives largely listed as activators. hit rate 1.1% among 380,000. AID 624202, 2012; further: potency means the concentration at half of the fitted maximal effect; nearly all actives have a fitted effect of over 80% in size
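Using MCF7 cells harboring a BRCA1 firefly luciferase reporter, plated 2 h before compound pinning, the screen measured luminescence after 48 h incubation. Responses were normalized to DMSO and 10 microM genistein, then fitted for concentration-effect.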
Apoferritin bind = qHTS Assay for Identification of Novel General Anesthetics; apoferritin/1-aminoanthracene competitive binding, fluorescence; Potency, µM (series often up to 77.5 µM), for inactives: at the top dose activity change, negative = displacement, hits mostly inhibitors; hit rate 0.074% among 350,000; AID 485281, 2010; further: potency means the concentration at half of the fitted maximal effect; on the % scale 0 is the no-effect control and ±100 the full control effect; nearly all actives have a fitted effect of over 20% in size
Target sequence (P02791 2-175 limits assumed): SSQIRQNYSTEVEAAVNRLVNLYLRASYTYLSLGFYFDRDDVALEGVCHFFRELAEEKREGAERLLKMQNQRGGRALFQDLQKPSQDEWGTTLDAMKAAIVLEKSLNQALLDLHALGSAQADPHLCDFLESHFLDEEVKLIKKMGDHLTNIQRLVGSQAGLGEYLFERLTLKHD
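Horse-spleen apoferritin (10 uM) was mixed with 50% saturated 1-aminoanthracene in PBS, exposed to compounds for 10 min at room temperature, and read for fluorescence (ex 380 nm, em 535 nm). Competitive displacement was fitted with a four-parameter Hill equation.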
Integrin act MD = qHTS for Activators of Integrin-Mediated Alleviation for Muscular Dystrophy; AID 624291, 2012; alpha7betagal myoblasts, beta-gal FDG fluorescence, 48 h; hit rate 0.064% among 350,000; Potency, µM (titrated, usually from 38.3 µM), without a hit: at the highest dose activation, actives largely listed as activators;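 further: potency means the concentration at half of the fitted maximal effect; 100% = response of the positive control SU9516; nearly all actives have a fitted effect of over 60% in size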
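alpha7betagal+/- myoblasts (passage 13, 250/well) treated 48 h at 37C with compounds at 1:260 dilution of DMSO stock. Lysed, then beta-galactosidase activity read as FDG fluorescence (ex 480/em 540) after 30 min, with pre-read for autofluorescence.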
IL2 activator = qHTS of IL-2 Activators | IL-2 activation reporter assay, cell-based qHTS; stimulated with anti-CD3/CD4/CD28 beads; in transgenic mouse T cells | hit rate 0.065% among 360,000 | activation, % (series mostly up to about 46 µM); in the data active means activation above about 50%; inconclusive means mostly about 30% to 49%; further: 0% is about no effect
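Screening format: compound pinned onto unstimulated transgenic mouse T cells, 60 min incubation, then anti-CD3/anti-CD4/anti-CD28 bead stimulation for 18 hours at 37 degrees C, followed by EGFP and DsRed detection.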
PKM2 activator = qHTS Assay for Activators of Human Muscle isoform 2 Pyruvate Kinase; hit rate 0.34% among 260,000; Potency, µM (top dose mostly 57.5 µM), for inactives: at the top dose activation, actives largely listed as activators; purified PKM2, Kinase-Glo ATP luminescence, activation; response scale: 0% is enzyme alone, no compound; Pyruvate kinase PKM (Homo sapiens), P14618; AID 1631, 2009; further: potency means the concentration at half of the fitted maximal effect; on the % scale 0 is the no-effect control and ±100 the full control effect; nearly all actives have a fitted effect of over 55% in size
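ATP formation by purified human PK-M2, quantified via coupled luciferase luminescence after 1 h at room temperature with 0.1 mM ADP and 0.5 mM PEP final.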
The depositor's hits bear a star; ? = inconclusive; . = not tested or not shown; [ ] = another dose, or the depositor's remark. Compounds with a hit are over-represented: about 1.3% of the library has one in this group of screens. Unless noted, the call rests on the fitted dose curve; in most records, active means well fitted curve in the direction sought with a large enough effect; inconclusive means small, poorly fitted or top-dose-only effect, or another doubt; inactive means no such curve, though single readings can be large; an effect the other way counts as inactive or inconclusive.

SMILES	BRCA1 expr up	Apoferritin bind	Integrin act MD	IL2 activator	PKM2 activator
CCN1CCN(C(c2ccc(C(F)(F)F)cc2)c2ccc3cccnc3c2O)CC1 (stereo not given)	-89.8%	?	?	-6.6	.
CC(=O)N(C)c1ccc(N=NC2C(=O)N(C(N)=S)N=C2C)cc1 (stereo not given)	3.98µM*	-23.8%	6.3%	-0.1	-15.5%
O=C(NCCC1=CCCCC1)c1cnc2n(c1=O)CCS2	8.91µM*	-4.6%	-4.3%	1.4	6.9%
CCN1CCOC(=O)C1CC(=O)Nc1ccc(Br)cc1 (stereo not given)	.	-10.6%	.	.	.
CCOc1ccc(OCC(=O)Nc2nnc3n2CCS3)cc1	-11.2%	-1.9%	.	.	.
CCOC(=O)c1ccc(N=Cc2nc(-c3ccccc3)oc2OC(C)=O)cc1	12.1%	-16.1%	6.3%	2.0	10.5%
COc1ccc2oc(=O)c(-c3nc(C)cs3)cc2c1	?	-19.2%	3.6%	-0.7	-16.8%
O=C(CSc1nc2cc(Cl)c(Cl)cc2[nH]1)c1ccc2c(c1)OCO2	-6.5%	-21.2%	-1.9%	0.6	13.4%
O=C(C1COc2ccccc2O1)N1CCCC1 (stereo not given)	7.2%	-15.3%	-0.4%	-2.6	11.0%
Cn1cccc1C(=O)OCC(=O)N1CCc2ccccc21	10µM*	.	-29.2%	0.0	.
CCn1c(C)cc(/C=C2/SC(=O)N(C(C)C(=O)OC)C2=O)c1C (stereo not given)	4.47µM*	-1.7%	-9.9%	-0.2	-5.5%
Oc1cc2cc(-c3csc(-c4ccc(F)cc4)n3)cc3c2n1CCC3	12.6µM*	.	.	.	.
COc1ccc(C2/C=C\CN(CC3CCCCC3)C(Cc3ccccc3)C(=O)N2Cc2ccc(F)cc2)cc1 (stereo not given)	.	-0.6%	.	.	.
CC(C)C/C=C1\CCc2c([nH]c3ccccc23)C1=O	8.91µM*	-17.1%	?	-2.3	2.5%
CC(C)(C)c1ccc(OCCn2c(CCNC(=O)C3CCCCC3)nc3ccccc32)cc1	-50.2%	.	.	.	.
CCOC(=O)c1cnc2ccccc2c1Nc1cccc(C(=O)O)c1	-5.9%	-11.1%	-26.0%	79.7*	3.0%
COc1ccc([C@@H]2CC(=O)c3c(O)cc(O[C@@H]4O[C@H](CO)[C@@H](O)[C@H](O)[C@H]4OC4O[C@@H](C)[C@H](O)[C@@H](O)[C@H]4O)cc3O2)cc1O (stereo not given in full)	.	0.7%	.	.	.
COc1ccccc1-c1nc(COc2ccc(Cl)cc2Cl)no1	4.47µM*	-13.2%	-18.9%	3.0	3.9%
CCCCC[C@H](O)/C=C/[C@@H]1[C@@H](C/C=C\CCCC(=O)O)[C@H](O)C[C@H]1O	.	1.9%	.	.	.
COc1ccc(S(=O)(=O)N2CCN(C(=O)NCc3ccc(C)cc3)CC2)cc1	-0.8%	1.9%	2.3%	-1.9	7.08µM*
CC(C)(C)C(=O)N1CCN(c2nc3ccccc3s2)CC1	3.16µM*	-6.2%	-6.9%	-0.1	.
Fc1ccc(/C=N/Nc2nccnc2Cl)cc1	10µM*	-1.4%	4.2%	-0.2	-34.9%[11.5 µM]
CO[C@@H]1/C=C\CC(=O)N[C@@H](C)C(=O)OC[C@H](NS(=O)(=O)c2ccc(C)cc2)[C@H](C)/C=C\CC(=O)OC[C@H]1C	.	1.4%[15.3 µM]	.	.	.
O=C(COC(=O)Cn1cnc2ccccc21)Nc1ccc2c(c1)C(=O)c1ccccc1C2=O	8.91µM*	-3.5%	?	1.3	-0.3%
O=C(Nc1ccc2c(c1)OCO2)c1ccc2nc[nH]c2c1	5.62µM*	-21.8%	1.1%	2.0	-3.6%
SMILES	BRCA1 expr up	Apoferritin bind	Integrin act MD	IL2 activator	PKM2 activator
CC(=O)c1sc(N/N=C\c2cccc(Br)c2)nc1C	26.9%	-0.6%	-4.0%	1.9	-2.5%
Cn1c2ccccc2c2nnc(SCCOc3ccccc3)nc21	38.3%	.	.	.	.
CCOC(=O)c1ccc(N/C=C\C(=O)c2cccc(OC)c2)cc1	3.55µM*	-1.0%	5.2%	-0.8	-5.4%
Cc1cccc(N2CCN(C(=O)c3cnn(-c4cccc(Cl)c4C)c3C3CCNCC3)CC2)c1C	.	-13.4%	.	.	.
COc1ccccc1C1SCCN1S(C)(=O)=O (stereo not given)	-13.9%	11.2µM*	-1.6%	-0.5	-2.0%
COc1ccc2c(c1)c1ncn(Cc3ccc(F)cc3)c(=O)c1n2C	-26.7%	0.2%	22.2%	0.0	1.9%
O=C(Nc1ccc(N2CCCC2)c(Cl)c1)c1ccc([N+](=O)[O-])cc1	20.8%	-6.4%	-7.6%	-1.6	-8.3%
Cc1cccc(OCCSc2nc3ccccc3n2CC(=O)N2CCOCC2)c1C	0.8%	3.1%	.	.	.
